# Screening data from PubChem.
# In the library only some 4.9% were active in any assay of this set; here they are far more common.
# TIM10 inh: TIM10 yeast growth inhibition; S. cerevisiae TIM10 strain growth, BacTiter-Glo luminescence, 24 h; inhibition, % at 10 µM; 1.4% of 330,000 active; AID 463195;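 active means inhibition of 40% or more at the single tested concentration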;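 further: wild-type TIM10 isogenic control strain grown at permissive 25 °C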
# NALP1 yeast inh: blocks the NALP1 inflammasome reconstituted in yeast. inhibition, % at 10 µM. 0.61% of 280,000 active. AID 2071. S. cerevisiae NALP1/ASC/caspase-1 growth, X-gal OD620, 72 h; in the data active means inhibition mostly above about 24%, no sharp cut-off; inactive means mostly below about 32%
# NLRP3 yeast inh: inhibitors of NALP3 inflammasome in yeast; Yeast reconstituted NLRP3/ASC/caspase-1, beta-gal luminescence, 24 h; inhibition, % at 10 µM; 0.39% of 330,000 active;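 active means inhibition of 50% or more; inactive means inhibition below 50%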;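 further: plate controls were induced DMSO wells for no effect and uninduced yeast grown without galactose for full effect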
# tim10-1 inh: tim10-1 yeast growth inhibition; S. cerevisiae tim10-1 ts strain growth, BacTiter-Glo, 24 h; inhibition, % at 20 µM; 2.2% of 330,000 active; AID 463190;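 active means inhibition of at least 40%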;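 further: mutant grown at 25 °C; 0% = DMSO wells with yeast and 100% = wells holding no yeast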
# SKKanGAS inh: blocks kanamycin growth of S. pyogenes SKKanGAS strain; 1.3% of 300,000 active; BacTiter-Glo, 6 h; inhibition, % at 7.5 µM; AID 1662;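 active means mean replicate score, as percent of positive control median, at least 50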;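 further: strain carries kanamycin resistance gene driven by streptokinase promoter and grows in 40 µg/ml kanamycin; loss of luminescence reflects streptokinase promoter inhibition or plain growth inhibition; 0% = median of DMSO wells and 100% = positive control at its reference dose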
# tim23-1 inh: inhibits growth of tim23-1 mutant yeast; inhibition, % at 20 µM; 1.3% of 330,000 active; S. cerevisiae tim23-1 growth, BacTiter-Glo luminescence, 24 h;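 active means growth inhibition of the mutant yeast at or above 50%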;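 further: temperature-sensitive mutant grown at 25 °C; plate controls were DMSO-treated mutant yeast for no effect and medium wells lacking yeast for full effect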
# TIM10 conf: confirmation of TIM10 yeast growth inhibitors; shares compounds with TIM10 inh; S. cerevisiae tim10 strain growth, BacTiter-Glo luminescence, 24 h; inhibition, % at 10 µM; 63% of 4,600 active;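 active means inhibition of yeast growth at or above a set limit in either of two replicates at 10 µM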;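 further: this counterscreen used the strain with wild-type TIM10; 0% = yeast with DMSO and 100% = medium wells lacking yeast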
# The depositor's hits bear a star; . = no result given.
SMILES,TIM10 inh,NALP1 yeast inh,NLRP3 yeast inh,tim10-1 inh,SKKanGAS inh,tim23-1 inh,TIM10 conf
O=C(NNC(=S)NC1CCCCC1)c1cccc(S(=O)(=O)Nc2ccccc2Cl)c1,40.9*,7.9,8.1,27.5,9.5,20.6,41.4*
CC1=[N+]([O-])C(C)(C)N(O)C1(C)C,8.7,0.5,7.9,-12.1,4.7,-2.0,.
NC(=O)c1ccc(NC(=O)c2ccc(CN3CCOCC3)cc2)cc1,43.2*,5.2,2.2,5.0,-8.8,7.0,-2.6
CCOC(=O)c1sc2ncnc(N3CCN(CC)CC3)c2c1C,-1.9,-0.5,30.1,3.3,3.5,-3.0,.
CCN(CC)CCCNc1nc(SC)nc2sc3c(c12)CCN(C)C3,.,7.0,.,.,3.8,.,.
COc1ccc(-c2cc(=Nc3ccc(C)cc3)c3ccccc3o2)cc1,55.0*,-2.8,25.2,37.2,17.4,48.2,47.1*
O=C(Nc1cccc(Cl)c1N1CCOCC1)c1ccco1,-12.5,-3.3,9.0,-26.5,1.6,18.3,.
Cc1cc(C)cc(NC(=S)NCc2ccc3c(c2)OCO3)c1,41.7*,.,11.6,11.1,22.5,-14.7,16.1
COc1cc([N+](=O)[O-])ccc1NC(=O)COC(=O)CCS(=O)(=O)c1ccc(C)cc1,-2.5,.,1.0,11.2,-7.5,10.0,.
COc1cc(/C=N/NC(=O)Nc2ccccc2)ccc1OC(C)=O,19.5,20.5,-21.3,12.7,-4.7,14.1,.
CCOc1ccc(C(=O)NC(=S)Nc2ccc(N3CCCCC3)cc2)cc1[N+](=O)[O-],17.3,-7.2,17.4,18.1,12.2,1.2,.
Cc1ccccc1-c1nc(SCc2ccccn2)c2c(=O)n(C)c(=O)n(C)c2n1,-17.7,-9.2,12.0,-6.4,-9.0,-28.1,.
COc1ccc(C(=O)NC(Nc2ccccc2)C(Cl)(Cl)Cl)cc1 (configuration not stated),49.7*,-7.4,32.2,27.9,0.0,13.3,32.1*
COc1cc(Cl)c(C)cc1NC(=O)c1ccccc1-n1cnnn1,1.4,.,13.9,8.7,.,7.5,.
ClCc1nc2ccccc2c2ccccc12,40.6*,14.7,-0.7,34.1,-3.2,47.4,37.5*
O=C(Nc1cccc(S(=O)(=O)N2CCCCC2)c1)c1ccc([N+](=O)[O-])o1,46.5*,6.0,-3.4,-43.2,41.8,-108.9,27.0
CCCCNC(=O)/C(C#N)=C/c1ccc(C(=O)OC)cc1,10.4,20.8,0.3,20.8,-6.5,6.7,.
COc1cc(/C=C/c2cc[n+](C)cc2)ccc1OCC(=O)Nc1ccc(Cl)c(Cl)c1,42.1*,19.3,3.0,3.8,60.3*,21.5,15.8
O=C(Nc1ncccn1)c1cc([N+](=O)[O-])cc([N+](=O)[O-])c1,-13.9,21.4,12.8,21.9,-13.2,28.0,.
Cc1nn(CCO)c2ncc(C(=O)c3cc(F)ccc3O)cc12,-15.3,12.6,16.1,-1.8,2.6,7.3,.
COCCN(C(=O)CSc1n[nH]c(-c2ccccc2)n1)c1c(N)n(Cc2ccccc2)c(=O)[nH]c1=O,17.3,.,6.1,-0.4,-2.4,6.7,.
O=[N+]([O-])c1ccc(OCCCCN2CCc3ccccc3C2)cc1,-15.8,23.1,23.1,-32.2,-0.4,-0.7,.
Cn1c(N2CCN(C(=O)Nc3ccc(F)cc3)CC2)nc2ccccc21,6.9,11.6,13.8,-10.6,-5.8,-2.3,.
COCC1CCN(C(=O)C2CCC(=O)N(CCc3cccc(F)c3)C2)CC1 (configuration not stated),7.6,14.3,6.6,1.6,0.1,13.7,.
CN1CCOc2cc(S(=O)(=O)NCc3ccc(S(N)(=O)=O)cc3)ccc21,4.7,-1.2,-10.0,0.5,-9.3,0.6,.
SMILES,TIM10 inh,NALP1 yeast inh,NLRP3 yeast inh,tim10-1 inh,SKKanGAS inh,tim23-1 inh,TIM10 conf
O=C(NCC1CCCO1)C1CCN(S(=O)(=O)N2CCCC2)CC1 (configuration not stated),-9.9,10.0,-7.7,-1.9,-2.9,-1.5,.
O=C(Nc1nccs1)c1csc2c1CCCC2,56.9*,-38.4,11.5,35.0,39.5,15.8,43.9*
Cc1ccc2nc(CSc3nc(C)ccc3C#N)[nH]c2c1,60.7*,-14.4,8.1,38.2,-0.4,34.7,48.1*
COc1ccc(C(=O)COC(=O)C2CCCN2C(=O)C23CC4CC(CC(C4)C2)C3)cc1 (configuration not stated),44.1*,10.1,8.1,29.5,.,33.6,33.0*
COc1cccc(CCC(=O)Nc2cccc(S(=O)(=O)N3CCCC3)c2)c1OC,1.2,.,20.5,15.2,.,0.7,.
Cc1ccc(NC(=O)C/C(N)=N/OC(=O)Nc2cccc(Cl)c2)cc1,40.3*,.,25.1,35.9,.,11.2,24.2
O=C(Nc1ccc2oc(-c3ccncc3)nc2c1)c1ccccc1,44.5*,-4.5,11.8,1.4,-3.7,9.4,-2.6
O=C(Cc1ccc2c(c1)OCCO2)c1c(O)cc(O)cc1O,13.9,20.4,-6.0,22.1,16.6,27.8,.
O=S(=O)(c1cccs1)N1CCN(c2ccccc2)CC1,3.4,10.0,43.9,-2.3,0.4,7.5,.
Cc1c(-c2ccccc2)n[nH]c1C(=O)NN,-7.8,-30.8,1.3,-2.5,-11.1,7.9,.
O=C(Nc1ccc2oc(-c3ccccc3)nc2c1)c1ccccc1F,65.2*,0.3,14.0,13.3,10.0,26.1,53.8*
COc1ccc(C(=O)NCCS(=O)(=O)N2CCN(C(=O)c3ccco3)CC2)cc1,-1.0,.,12.8,5.9,-6.5,10.1,.
COc1ccc(/C=C/C(=O)Nc2cc(C)on2)cc1,2.4,36.1,31.7,-20.4,1.8,2.4,.
COc1ccc(S(=O)(=O)n2nc(OC(=O)C3CCCCC3)cc2N)cc1,45.7*,3.0,5.1,38.3,-0.7,25.7,-13.6
CSc1ccc(S(=O)(=O)Nc2ccc3c4c(cccc24)CC3)cc1,41.9*,6.2,2.9,29.6,28.8,45.3,19.9
CC(NC(=O)C1(C)CC1(Br)Br)C(C)(C)C (configuration not stated),16.4,-22.5,8.3,20.7,3.1,11.4,.
O=C(N=Nc1c(O)[nH]c2ccccc12)c1cccs1,61.9*,8.9,30.2,23.5,-4.9,10.6,46.8*
Cc1ccc(C(=O)N/C(=C/c2ccco2)C(=O)N2CCOCC2)cc1,1.2,11.4,8.5,-14.2,-7.0,4.6,.
CCCCCOC(=O)c1[nH]c2c(c1C)C(=O)C(C(=O)OC)C(C)C2 (configuration not stated),43.1*,13.1,7.9,38.9,-2.0,47.8,36.8*
CNC(=S)N1CCC(NC(=O)C(Cc2ccccc2)NC(C)=O)CC1 (configuration not stated),0.1,-11.5,13.5,10.4,-7.1,-4.3,.
O=[N+]([O-])c1ccc(NC(=S)NCc2ccc(F)cc2)cc1,42.0*,-0.3,44.1,35.7,41.0,40.6,41.5*
